{"source": "PubChem BioAssay (Tox21)", "note": "Records with an inconclusive call do not appear. Calls of active or inactive are those of the source. The call rests on the fitted dose curve; in most records, active means well fitted cell-killing curve with a large enough effect in the repeat runs; inconclusive means weak or mixed curves; inactive means no such curve, though single readings can be large or run the other way. On the % scale 0 is the no-effect control and ±100 the full control effect."}
{"experiment": "qHTS assay for identifying genotoxic compounds that show differential cytotoxicity against isogenic chicken DT40 cell lines with known DNA damage response pathways - Rad54/Ku70 mutant cell line (AID 743015); further: nearly all actives have a fitted effect of over 60% in size", "details": "DT40 Rad54/Ku70 mutant viability, CellTiter-Glo, 40 h; series mostly up to 66.8 µM; activity change, negative = cytotoxicity: at the top concentration", "excerpt": "National Center for Advancing Translational Sciences [NCATS]\nNIH Chemical Genomics Center [NCGC]\nU.S. Environmental Protection Agency [EPA]\nNational Institutes of Environmental Health Sciences [NIEHS]\nNational Toxicology Program [NTP]\nU.S. Food and Drug Administration [FDA]\nDNA repair pathways play a critical role in cellular homeostasis by repairing DNA damage induced by endogenous processes and xenobiotics. Isogenic chicken DT40 cell lines deficient in different DNA repair pathways can be used to identify genotoxic compounds and aid in characterizing the nature of the DNA damage induced. Two DNA repair-deficient cell lines with disrupted genes, Rad54/Ku70 or Rev3, were used to screen the Tox21 10K compound library. Possible genotoxicity was based on the presence of a significant increase in cytotoxicity in one or more of the DNA repair-deficient cell lines compared to that observed in the parental DNA repair-proficient cell line. CellTiter Glo viability assay (Promega, Madison, WI) was used to measure cell viability in these cells after compound treatment. This assay includes the data from the Rad54/Ku70 mutant cell line.\nTox21 Assay Protocol Summary:\n300 DT40 mutant cells in 5 uL/well were dispensed into white, solid-bottom 1536-well plates using a Multidrop Combi (ThermoFisher Scientific, Waltham, MA) dispenser. After the assay plates were incubated at 37 C/5% CO2 for approximately 0.5 hour, 23 nL of compounds dissolved in DMSO, positive controls or DMSO only was transferred into the assay plate by a pintool work station (Kalypsys, San Diego, CA). The assay plates were incubated at 37 C/5% CO2 for 40 hours. After 5 uL per well of CellTiter-Glo reagent was added into each well of the assay plates, the plates were incubated for 30 min at room temperature and the luminescence intensity of the plates was measured using a ViewLux (PerkinElmer, Shelton, CT) plate reader."}
{"smiles": "O=C(O)c1ccccc1C(=O)Nc1ccc(S(=O)(=O)Nc2nccs2)cc1", "activity change, negative = cytotoxicity": "8.58% (inactive)"}
{"smiles": "C/C=C(\\C)C(=O)OCC/C=C\\CC", "activity change, negative = cytotoxicity": "-6.26% (inactive)"}
{"smiles": "CCN1CN(CC)CN(CC)C1", "activity change, negative = cytotoxicity": "-5.7% (inactive)"}
{"smiles": "O=C(O)C(=O)Nc1cccc(-c2nn[nH]n2)c1", "activity change, negative = cytotoxicity": "6.95% (inactive)"}
{"smiles": "CCCCCC(=O)OCC", "activity change, negative = cytotoxicity": "8.2% (inactive)"}
{"smiles": "F[Si-2](F)(F)(F)(F)F", "Potency": "inactive"}
{"smiles": "O=C1OC(=O)c2cc(Oc3ccc4c(c3)C(=O)OC4=O)ccc21", "activity change, negative = cytotoxicity": "-15.9% (inactive)"}
{"smiles": "CCCCC(C)C(=O)O", "note": "(stereo not given)", "activity change, negative = cytotoxicity": "11.6% (inactive)"}
{"smiles": "Nc1ccnc(=O)[nH]1", "activity change, negative = cytotoxicity": "-2.93% (inactive)"}
{"smiles": "O=[Si]=O", "activity change, negative = cytotoxicity": "0.96% (inactive)"}
{"smiles": "CC(=O)OC(C(=O)c1ccccc1)c1ccccc1", "note": "(stereo not given)", "activity change, negative = cytotoxicity": "-7% [at 95.1 µM] (inactive)"}
{"smiles": "CCOC(=O)OCC/C(SC(=O)OCC)=C(\\C)N(C=O)Cc1cnc(C)nc1N", "activity change, negative = cytotoxicity": "2.89% (inactive)"}
{"smiles": "CCCCCCCCCCCCCCCC(=O)NCCO", "activity change, negative = cytotoxicity": "3.48% (inactive)"}
{"smiles": "COc1ccc(NS(=O)(=O)c2ccc(N)cc2)nn1", "activity change, negative = cytotoxicity": "6.52% [at 30.7 µM] (inactive)"}
{"smiles": "CC(=O)/C=C/c1ccco1", "activity change, negative = cytotoxicity": "8.11% [at 95.1 µM] (inactive)"}
{"smiles": "CCCCCCCCCCCCOC(C)=O", "activity change, negative = cytotoxicity": "12.5% (inactive)"}
{"smiles": "NC(=O)NC(=O)Cc1ccccc1", "activity change, negative = cytotoxicity": "10.4% (inactive)"}
{"smiles": "COc1cc2c3cc1Oc1cc(ccc1O)C[C@@H]1c4c(cc(OC)c(O)c4Oc4ccc(cc4)C[C@@H]3N(C)CC2)CC[N+]1(C)C", "activity change, negative = cytotoxicity": "0.133% (inactive)"}
{"smiles": "COCCOCCOCCOC", "activity change, negative = cytotoxicity": "-0.744% (inactive)"}
{"smiles": "CC(C)COC(=O)CCCCC(=O)OCC(C)C", "activity change, negative = cytotoxicity": "-0.502% (inactive)"}
{"smiles": "COCC(=O)Nc1c(I)c(C(=O)NCC(O)CO)c(I)c(C(=O)N(C)CC(O)CO)c1I", "note": "(stereo not given)", "activity change, negative = cytotoxicity": "2.29% [at 30.7 µM] (inactive)"}
{"smiles": "NCCc1ccn[nH]1", "activity change, negative = cytotoxicity": "5.21% [at 30.7 µM] (inactive)"}
{"smiles": "CCCOCCOCCOCCO", "activity change, negative = cytotoxicity": "-10.6% (inactive)"}
{"smiles": "O=S(=O)(O)SSS(=O)(=O)O", "activity change, negative = cytotoxicity": "3.34% (inactive)"}
{"smiles": "CCc1nccnc1C", "activity change, negative = cytotoxicity": "5.02% (inactive)"}
{"smiles": "O=C(O)CCNC(=O)c1ccccc1", "activity change, negative = cytotoxicity": "0% (inactive)"}
{"smiles": "Cc1ccccc1OCC1CO1", "note": "(stereo not given)", "activity change, negative = cytotoxicity": "3.68% [at 95.1 µM] (inactive)"}
{"smiles": "CCCCC(CC)COC(=O)c1ccccc1", "note": "(stereo not given)", "activity change, negative = cytotoxicity": "-8.29% (inactive)"}
{"smiles": "CC(=O)Nc1ccc(C)cc1", "activity change, negative = cytotoxicity": "0.086% (inactive)"}
{"smiles": "CC(C)(C)c1ccc(C=O)cc1", "activity change, negative = cytotoxicity": "1.1% (inactive)"}
{"smiles": "Cc1nc2ccccc2c(=O)o1", "activity change, negative = cytotoxicity": "-4.54% [at 95.1 µM] (inactive)"}
{"smiles": "NS(=O)(=O)c1cc2c(cc1Cl)NC(CC1CCCC1)NS2(=O)=O", "note": "(stereo not given)", "activity change, negative = cytotoxicity": "5.99% [at 30.7 µM] (inactive)"}
{"smiles": "CN=C(NC#N)NCCSCc1csc(N=C(N)N)n1", "activity change, negative = cytotoxicity": "5.53% (inactive)"}
{"smiles": "Cc1cccc(NC(=S)N(C)C)c1", "activity change, negative = cytotoxicity": "-15.3% (inactive)"}
{"smiles": "C=COCCOCCOC=C", "activity change, negative = cytotoxicity": "5.64% (inactive)"}
{"smiles": "CC1CCC(C(C)(C)S)C(=O)C1", "note": "(stereo not given)", "activity change, negative = cytotoxicity": "-6.31% (inactive)"}
{"smiles": "FC(F)(F)c1ccc(Cl)cc1Cl", "activity change, negative = cytotoxicity": "7.33% (inactive)"}
{"smiles": "CCN(Cc1cccc(S(=O)(=O)O)c1)c1ccccc1", "activity change, negative = cytotoxicity": "-10.4% (inactive)"}
{"smiles": "CC1(N)CCC(C(C)(C)N)CC1", "note": "(stereo not given)", "activity change, negative = cytotoxicity": "4.44% (inactive)"}
{"smiles": "CCCCCC1Nc2cc(C(F)(F)F)c(S(N)(=O)=O)cc2S(=O)(=O)N1", "note": "(stereo not given)", "activity change, negative = cytotoxicity": "-0.317% (inactive)"}
